Laboratory results as given in PubChem BioAssay (NCI).
Values joined by “and” are separate entries in the source; they are usually repeats but may differ in a detail not shown here. Equal values may be shown once. The panel holds about 83,000 compounds, 20% with a hit somewhere; the sample as a whole holds those more often.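 A percent growth of 40 corresponds to 60% growth inhibition; 0 means no net growth; -100 means all cells died. Active threshold: below 10.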 Active and inactive are the calls of the source.

Test system: HL-60(TB) leukemia
Assay: NCI-60 one-dose screen, 48 h (100 = growth as untreated, 0 = no growth, -100 = all killed)
Conditions: 10 µM unless noted

| Structure (SMILES) | growth |
| --- | --- |
| Cc1cccc2c(=O)c3c(sc12)c(NCCCN)nc1ccccc13 | -34.9% (active) |
| COc1cc(C(=O)C[n+]2ccccc2)ccc1OC(C)=O | 101% (inactive) |
| Cc1nc2ccc(-n3ncc(C(=O)c4cc5ccccc5[nH]4)c3N)cc2[nH]1 | 36.5% (inactive) |
| O=C1NCC(Nc2ccc(Br)cc2Cl)C(=O)N1 (centres undefined) | 108% (inactive) |
| C#CCn1cnc2c(Nc3cccc(NC(=O)C=C)c3)ncnc21 | 99.6% (inactive) |
| COCCn1cc(-c2nc(-c3cccnc3)cs2)c2cc(F)ccc21 | 93.4% (inactive) |
| COc1ncc(F)c(OC)n1 | 95.3% (inactive) |
| O=C(/C=C/c1cccc2ccccc12)c1ccc(NC(=O)c2ccccc2CN2C(=O)c3ccccc3C2=O)cc1 | 44% (inactive) |
| COc1ccc(/C(C)=N/NC(=O)c2ccc(S(C)(=O)=O)cc2)cc1OC | 50.9% (inactive) |
| Cc1cc(Nc2cccc(C(F)(F)F)c2)n2c(nc3ccccc32)c1C#N | 31.8% (inactive) |
| C#CCN(C)Cc1ccccc1 | 101% (inactive) and 96.4% (inactive) |
| CCCCCCOc1ccc(/C=N/Nc2cc(C)nc3ccc(Br)cc23)cc1 | -13.7% (active) |
| Clc1cnc(Nc2ccc(OCCN3CCCC3)cc2)nc1NCc1ccco1 | -26.5% (active) |
| CCCCn1c(C)nc2ccc(Nc3nc(N4CCN(C)CC4)nc4nc[nH]c34)cc21 | 99.8% (inactive) |
| O=C(O)c1ccc(S(=O)(=O)O)cc1 | 115% (inactive) |
| O=C(/C=C/c1cccs1)c1ccc(Cl)nc1 | 100% (inactive) |
| C=CCSc1nnc(NC(=O)CCl)s1 | 91.5% (inactive) |
| O=C1C=C(C(O)c2ccc(O)cc2)C(=O)c2ccccc21 (centres undefined) | 98.4% (inactive) |
| Nc1nc(=S)c2ncn(C3OC(COC(=O)c4ccc(Cl)cc4)C(OC(=O)c4ccc(Cl)cc4)C3OC(=O)c3ccc(Cl)cc3)c2[nH]1 (centres undefined) | 93.7% (inactive) |
| Cc1[nH]c(C(=O)Nc2ccccc2OCc2cccc(C(=O)NCCN)c2)c(Cl)c1Cl | 45% (inactive) |

| Structure (SMILES) | growth |
| --- | --- |
| CC(c1ccccn1)C(C)(O)C(C)c1ccccn1 (centres undefined) | 69.8% (inactive) |
| CC(=O)Oc1cc(C(=O)O)cc(OC(C)=O)c1OC(C)=O | 108% (inactive) and 88.2% (inactive) |
| O=C(O)C1C(c2ccccc2)c2ccccc2C(O)C1CO (centres undefined) | 102% (inactive) |
| COc1ccc(OC)c(NC(=O)c2cc(S(=O)(=O)N3CCc4ccccc43)ccc2OC)c1 | 107% (inactive) |
| Oc1c(Cl)cc(Cl)cc1/C=N/Nc1nnc(N/N=C/c2cc(Cl)cc(Cl)c2O)c2ccccc12 | -24% (active) |
| O=[N+]([O-])c1ccc(NS(=O)(=O)c2cc(Cl)ccc2Cl)c2ccccc12 | 33.4% (inactive) |
| CN(C)CCOC(=O)C(C)(C)C | 89.7% (inactive) |
| COc1cc(NC2CCC(=O)N2c2ccc(Cl)cc2Cl)cc(OC)c1OC (centres undefined) | -3.13% (active) |
| NC(=S)c1c(N)n(C2OC(CO)C(O)C2O)c2ncnc(N)c12 (centres undefined) | -43.6% (active) |
| O=C1C=Cc2ncccc2C1=O | 57.7% (inactive) |
| C=C(C)[C@@H]1CC[C@]2(CO)CC[C@]3(C)[C@H](CC[C@@H]4[C@@]5(C)C=C(C#N)C(=O)C(C)(C)[C@@H]5CC[C@]43C)[C@@H]12 | -26.1% (active) |
| O=C(O)CCCN1C(=O)/C(=C/C(Cl)=C/c2ccccc2)SC1=S | 7.56% (active) |
| CN1CCN(C(=O)[C@]23CCC(C)(C)C[C@@H]2C2=CC[C@@H]4[C@@]5(C)Cc6c([nH]c7ccccc67)C(C)(C)[C@@H]5CC[C@@]4(C)[C@]2(C)CC3)CC1 | 76.7% (inactive) |
| CNC(C)[C@H]1CCC2C3CCC4C[C@@H](N(C)C(=O)c5ccccc5)CC[C@]4(C)C3CC[C@@]21C (some centres undefined) | 14.9% (inactive) |
| OCc1ncc(-c2ccccc2)s1 | 91.1% (inactive) |
| Cc1nc(N)sc1Sc1nc2ccc(Cl)cc2c(=O)n1-c1ccc(Oc2ccccc2)cc1 | 59.4% (inactive) |
| CC(C)CCN(CCCNc1c2c(nc3ccccc13)CCCC2)CCC(C)C | 102% (inactive) |
| CN1CCN(c2ccc3nc(-c4c(N)c5c(F)cccc5[nH]c4=O)[nH]c3c2)CC1 | 12.9% (inactive) and 3.6% (active) |
| COc1cc2oc(-c3cccc(NC(=O)c4cccc(Br)c4)c3)cc(=O)c2c(OC)c1OC | 65.5% (inactive) |
